SMILES strings stand for the structures. Inconclusive results are not listed. Where a structure was tested more than once in an assay, its records may differ in their call. Active and inactive are the calls of the source. Unless noted, the call rests on the fitted dose curve; in most records, active means well fitted curve in the direction sought with a large enough effect in the repeat runs; inconclusive means weak or mixed curves; inactive means no such curve, though single readings can be large; an effect the other way counts as inactive or inconclusive.

A short description of test [1]: qHTS assay to identify small molecule antagonists of the sonic hedgehog signaling (Shh) pathway (AID 1259369; calls by dose curve; further: nearly all actives have a fitted effect of over 45% in size; further: potency means the concentration at half of the fitted maximal effect). The method, boiled down:
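NIH/3T3 stable Gli1-Luc clone, 2,000 cells/well, 4hr settle; cpd + conditioned medium 24hr; Luc reagent 30min RT; luminescence.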
A general note: qHTS replaces the single test concentration by a dilution series.

For test [2], the target named is Estrogen receptor beta (Homo sapiens) (UniProt Q92731). Description: qHTS assay to identify small molecule agonists of the estrogen receptor beta (ER-beta) signaling pathway (AID 1259377; active means well fitted activation curve with a large enough effect in the signal ratio in the repeat runs, not every such curve was filed as active; the % refers to the signal ratio). In outline: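 Screening used GripTite ER-beta-UAS-bla cells held in 2% charcoal-stripped FBS medium. After overnight (16 hr) compound incubation at 37C, beta-lactamase activity was detected with a FRET substrate by fluorescence.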

The target is the same in test [3]. Description: qHTS assay to identify small molecule antagonists of the estrogen receptor beta (ER-beta) signaling pathway (AID 1259378; active means well fitted inhibition curve with a large enough effect in the signal ratio in the repeat runs, not every such curve was filed as active; the % refers to the signal ratio). In outline: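 ER-beta-UAS-bla HEK293T cells in 2% charcoal-stripped FBS medium treated with compound plus 1nM final 17-beta-estradiol for 16 hr at 37C. Beta-lactamase reporter read by FRET substrate fluorescence after 2 hours at room temperature.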

Test [4] can be described thus: qHTS assay to identify small molecule agonists of the androgen receptor (AR) signaling pathway in the presence of an antagonist - cell viability counter screen (AID 1259379).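 Further: MDA-kb2 human breast cancer cells carrying an MMTV luciferase reporter; series mostly up to about 92 µM; nearly all actives have a fitted effect of over 25% in size.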 In outline: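 MDA-kb2 viability measured by CellTiter-Fluor fluorescence in the same wells as the luciferase signal; nilutamide 3.0uM final; 15-point compound titration; 16 hr at 37C.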
A short description of test [5]: qHTS assay to identify small molecule agonists of the estrogen receptor beta (ER-beta) signaling pathway - cell viability counter screen (AID 1259380). Further: nearly all actives have a fitted effect of over 30% in size. In outline: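 Measured: luminescence from CellTiter-Glo after 30 min at room temperature, added to wells already read for the LiveBLAzer FRET reporter (2 hr substrate); ER-beta-UAS-bla HEK293T cells had 16 hr compound treatment at 37C, 5% CO2.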

For test [6], the target named is Androgen receptor (Homo sapiens) (UniProt P10275). Description: qHTS assay to identify small molecule agonists of the androgen receptor (AR) signaling pathway in the presence of an antagonist (AID 1259381; calls by dose curve; further: nearly all actives have a fitted effect of over 15% in size). The method, boiled down:
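Luminescent ONE-Glo read, 30min at room temperature, follows 16hr compound exposure (15 concentrations) of MDA-kb2 cells at 37C, 0% CO2, with nilutamide added at 3.0uM final.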

Test [7] is described as follows: qHTS assay to identify small molecule antagonists of the estrogen receptor beta (ER-beta) signaling pathway - cell viability counter screen (AID 1259382). Further: series mostly up to about 92 µM; nearly all actives have a fitted effect of over 55% in size. The method, boiled down: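 Readout: luminescence, CellTiter-Glo, same wells as bla assay. System: ER-beta-UAS-bla GripTite HEK293T, 2% charcoal-stripped FBS. Exposure: compounds plus 1nM 17-beta-estradiol, 16 hr, 37C.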

Test [8] is described as follows: qHTS assay to identify small molecule agonists or antagonists of the thyroid stimulating hormone receptor (TSHR) signaling pathway - wild type cell line counter screen (AID 1259384; calls by dose curve). In outline:
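Wild-type Hek293 cells, 800/well, 18 h at 37C, then compound with Ro20-1724 for 30 min RT. cAMP by HTRF (cAMP-d2/anti-cAMP cryptate), 1 h RT, fluorescence read. 15 concentrations, triplicates.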

Test [9] deals with Thyrotropin receptor (Homo sapiens) (UniProt P16473). Description: qHTS assay to identify small molecule antagonists of the thyroid stimulating hormone receptor (TSHR) signaling pathway (AID 1259385; calls by dose curve; further: nearly all actives have a fitted effect of over 20% in size). The method, boiled down:
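TSHR-HEK293 cells (800/well) plated 18 h, then compounds with Ro20-1724 and TSH at 1.5 ng/mL final, 30 min at room temperature. cAMP quantified by HTRF (cAMP-d2/anti-cAMP-cryptate, 1 h); 15 concentrations in triplicate.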

The nature of test [10]: qHTS assay to identify small molecule agonists of the estrogen receptor alpha (ER-alpha) signaling pathway in the presence of an antagonist - cell viability counter screen (AID 1259386).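 Further: series mostly up to about 92 µM; cells exposed to compounds for 22 h at 37 °C before the viability read; nearly all actives have a fitted effect of over 30% in size.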 The method, boiled down:
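The test measures whether compounds kill ER-alpha reporter cells (VM7Luc4E2) under antagonist co-treatment (ICI-182,780, 10.0nM). Fluorescence from CellTiter-Fluor is read after a 22hr exposure.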

The target of test [11] is Progesterone receptor (Homo sapiens) (UniProt P06401). Description: qHTS assay to identify small molecule agonists of the progesterone receptor (PR) signaling pathway (AID 1346784; calls by dose curve; further: nearly all actives have a fitted effect of over 30% in size). In outline: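 Seed PR-UAS-bla HEK 293T cells (2% charcoal-stripped FBS), incubate 6 hr at 37C; add compounds in DMSO, 16 hr at 37C; add LiveBLAzer B/G substrate, 2 hr RT; read fluorescence intensity.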

For test [12] the target is unchanged. The experiment in a line: qHTS assay to identify small molecule antagonists of the progesterone receptor (PR) signaling pathway (AID 1346795; active means well fitted inhibition curve with a large enough effect in the signal ratio in the repeat runs, not every such curve was filed as active; the % refers to the signal ratio; further: potency means the concentration at half of the fitted maximal effect). In outline:
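Screening used a GripTite HEK293T line with PR-responsive UAS-beta-lactamase. Cells were challenged with compound in the presence of 1 nM R5020 final for 16 hr at 37C; B/G FRET substrate, 2 hr room temperature, fluorescence.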

A short description of test [13]: qHTS assay to identify small molecule antagonists of the progesterone receptor (PR) signaling pathway - cell viability counter screen (AID 1346798). Further: series mostly up to about 92 µM; nearly all actives have a fitted effect of over 50% in size. In outline: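 Measures cytotoxicity in parallel with the PR antagonist reporter read: HEK293T PR-UAS-bla cells get compound and R5020 for 16 hr, and remaining viable cells are quantified by CellTiter-Glo luminescence.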

A short description of test [14]: qHTS assay to identify small molecule agonists of the progesterone receptor (PR) signaling pathway - cell viability counter screen (AID 1346799; calls by dose curve; further: nearly all actives have a fitted effect of over 45% in size). In outline: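 Using the same plates as the PR reporter screen, HEK293T PR-UAS-bla cells received compounds for 16 hr at 37C and were then lysed with CellTiter-Glo; luminescence was read 30 min later at room temperature.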

Test [15] is described as follows: qHTS assay to identify small molecule antagonists of the TGF-beta/Smad signaling pathway - cell viability counter screen (AID 1346824). Further: nearly all actives have a fitted effect of over 50% in size. The method, boiled down: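 SBE-bla HEK 293T cells, incubated overnight, then compound plus 0.25 ng/mL TGF-beta1 (stock added) for 5 hr at 37 C. Viability was read in the same wells by CellTiter-Glo luminescence after 30 min at room temperature.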

A short description of test [16]: qHTS assay to identify small molecule agonists of the TGF-beta/Smad signaling pathway - cell viability counter screen (AID 1346829). Further: top concentration of the series differs between compounds; nearly all actives have a fitted effect of over 45% in size. The method, boiled down:
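Luminescence from CellTiter-Glo, read after a 30 min room-temperature incubation, gives cell viability of SBE-bla HEK 293T cells treated 5 hr with compounds at 37 C.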

In test [17] the target is Thyrotropin-releasing hormone receptor (Homo sapiens) (UniProt P34981). The experiment in a line: qHTS assay to identify small molecule antagonists of the thyrotropin-releasing hormone receptor (TRHR) signaling pathway (AID 1346877; active means well fitted inhibition curve with a large enough effect in the repeat runs, not every such curve was filed as active; further: series mostly up to about 51 µM). In outline:
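Overnight-plated (18 h, 37 °C) HEK293 cells expressing TRHR were dye-loaded 2 h, treated with compound, then stimulated with TRH at 1 nM final. Fluorescence intensity was captured every second for 3 min.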

Test [18] has the same target. Description: qHTS assay to identify small molecule agonists of the thyrotropin-releasing hormone receptor (TRHR) signaling pathway (AID 1346891; calls by dose curve;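 further: HEK293 cells expressing TRHR with calcium dye readout; series mostly up to about 58 µM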). In outline: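 Overnight-plated (18 h, 37 °C, 5% CO2) TRHR-Hek293 cells; 2 h calcium dye at 37 °C; compound in DMSO; 3-min kinetic fluorescence read.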
The target of test [19] is Estrogen receptor (Homo sapiens) (UniProt P03372). The experiment in a line: qHTS assay to identify small molecule agonists of the estrogen receptor alpha (ER-alpha) signaling pathway in the presence of an antagonist (AID 1259383; calls by dose curve; further: top concentration of the series differs between compounds; nearly all actives have a fitted effect of over 15% in size). The method, boiled down:
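Quantitative HTS confirmation: compounds titrated at 15 concentrations onto estrogen-deprived VM7Luc4E2 cells carrying a four-ERE luciferase construct, with ICI-182,780 present at 10.0nM final. Signal is luminescence after 22hr exposure.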

Test [20] is described as follows: qHTS assay to identify small molecule agonists of the TGF-beta/Smad signaling pathway (AID 1346859; active means well fitted activation curve with a large enough effect in the signal ratio in the repeat runs, not every such curve was filed as active; the % refers to the signal ratio; further: series mostly up to about 77 µM). The method, boiled down: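 Beta-lactamase reporter activity downstream of Smad binding elements was measured in stably transfected HEK 293T cells; compounds were incubated for 5 hr, substrate for 2 hr at room temperature.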

Androgen receptor (Homo sapiens), sequence (P10275 whole entry, looked up): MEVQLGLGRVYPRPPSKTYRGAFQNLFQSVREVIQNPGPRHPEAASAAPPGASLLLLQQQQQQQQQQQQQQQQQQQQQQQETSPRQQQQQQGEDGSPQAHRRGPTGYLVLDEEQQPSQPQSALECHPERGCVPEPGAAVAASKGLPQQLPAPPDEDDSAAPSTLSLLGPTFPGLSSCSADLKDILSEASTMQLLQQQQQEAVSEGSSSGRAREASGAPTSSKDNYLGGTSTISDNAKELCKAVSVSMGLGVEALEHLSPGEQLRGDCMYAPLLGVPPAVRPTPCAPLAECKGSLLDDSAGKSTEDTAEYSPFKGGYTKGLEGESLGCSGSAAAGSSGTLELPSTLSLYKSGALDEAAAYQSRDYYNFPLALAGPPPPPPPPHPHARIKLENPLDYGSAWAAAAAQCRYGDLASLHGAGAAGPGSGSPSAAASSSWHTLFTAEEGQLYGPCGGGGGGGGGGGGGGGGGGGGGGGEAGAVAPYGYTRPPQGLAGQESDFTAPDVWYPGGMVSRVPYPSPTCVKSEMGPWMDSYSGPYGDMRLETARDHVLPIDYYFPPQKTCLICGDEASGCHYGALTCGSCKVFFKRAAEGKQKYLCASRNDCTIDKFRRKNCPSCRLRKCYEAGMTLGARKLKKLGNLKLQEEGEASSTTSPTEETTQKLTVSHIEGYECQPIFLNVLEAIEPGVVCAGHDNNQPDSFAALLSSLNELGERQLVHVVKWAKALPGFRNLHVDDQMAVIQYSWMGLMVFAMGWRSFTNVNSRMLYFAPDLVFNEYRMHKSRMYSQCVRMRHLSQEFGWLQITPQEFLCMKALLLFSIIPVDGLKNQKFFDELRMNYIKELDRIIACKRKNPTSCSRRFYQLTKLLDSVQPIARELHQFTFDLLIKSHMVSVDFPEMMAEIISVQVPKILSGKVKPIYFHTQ
Estrogen receptor (Homo sapiens), sequence (P03372 whole entry, looked up): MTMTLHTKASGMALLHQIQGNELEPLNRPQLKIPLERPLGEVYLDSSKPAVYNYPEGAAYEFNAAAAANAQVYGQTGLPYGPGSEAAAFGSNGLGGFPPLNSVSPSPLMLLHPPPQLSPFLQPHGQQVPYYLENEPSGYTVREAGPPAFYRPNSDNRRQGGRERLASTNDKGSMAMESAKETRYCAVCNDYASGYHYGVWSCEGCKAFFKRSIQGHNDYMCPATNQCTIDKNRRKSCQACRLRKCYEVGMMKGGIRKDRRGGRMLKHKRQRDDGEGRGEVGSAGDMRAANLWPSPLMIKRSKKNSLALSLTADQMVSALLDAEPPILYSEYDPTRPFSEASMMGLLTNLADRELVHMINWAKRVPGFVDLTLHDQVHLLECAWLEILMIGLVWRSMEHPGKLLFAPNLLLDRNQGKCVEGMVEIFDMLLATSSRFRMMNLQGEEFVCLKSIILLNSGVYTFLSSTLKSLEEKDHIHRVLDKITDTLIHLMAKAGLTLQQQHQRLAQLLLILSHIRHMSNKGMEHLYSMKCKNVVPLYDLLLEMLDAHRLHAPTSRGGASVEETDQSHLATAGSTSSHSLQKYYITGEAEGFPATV
Thyrotropin-releasing hormone receptor (Homo sapiens), sequence (P34981 whole entry, looked up): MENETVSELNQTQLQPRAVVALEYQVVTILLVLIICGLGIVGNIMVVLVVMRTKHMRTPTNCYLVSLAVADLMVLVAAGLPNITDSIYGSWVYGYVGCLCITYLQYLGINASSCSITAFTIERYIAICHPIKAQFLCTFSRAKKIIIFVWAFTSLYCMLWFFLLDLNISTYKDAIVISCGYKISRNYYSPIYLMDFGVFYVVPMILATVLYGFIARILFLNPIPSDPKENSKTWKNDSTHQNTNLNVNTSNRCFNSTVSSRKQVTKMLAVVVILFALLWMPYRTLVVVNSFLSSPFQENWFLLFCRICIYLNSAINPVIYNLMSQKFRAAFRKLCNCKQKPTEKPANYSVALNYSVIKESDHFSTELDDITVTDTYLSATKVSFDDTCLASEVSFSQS
Progesterone receptor (Homo sapiens), sequence (P06401 whole entry, looked up): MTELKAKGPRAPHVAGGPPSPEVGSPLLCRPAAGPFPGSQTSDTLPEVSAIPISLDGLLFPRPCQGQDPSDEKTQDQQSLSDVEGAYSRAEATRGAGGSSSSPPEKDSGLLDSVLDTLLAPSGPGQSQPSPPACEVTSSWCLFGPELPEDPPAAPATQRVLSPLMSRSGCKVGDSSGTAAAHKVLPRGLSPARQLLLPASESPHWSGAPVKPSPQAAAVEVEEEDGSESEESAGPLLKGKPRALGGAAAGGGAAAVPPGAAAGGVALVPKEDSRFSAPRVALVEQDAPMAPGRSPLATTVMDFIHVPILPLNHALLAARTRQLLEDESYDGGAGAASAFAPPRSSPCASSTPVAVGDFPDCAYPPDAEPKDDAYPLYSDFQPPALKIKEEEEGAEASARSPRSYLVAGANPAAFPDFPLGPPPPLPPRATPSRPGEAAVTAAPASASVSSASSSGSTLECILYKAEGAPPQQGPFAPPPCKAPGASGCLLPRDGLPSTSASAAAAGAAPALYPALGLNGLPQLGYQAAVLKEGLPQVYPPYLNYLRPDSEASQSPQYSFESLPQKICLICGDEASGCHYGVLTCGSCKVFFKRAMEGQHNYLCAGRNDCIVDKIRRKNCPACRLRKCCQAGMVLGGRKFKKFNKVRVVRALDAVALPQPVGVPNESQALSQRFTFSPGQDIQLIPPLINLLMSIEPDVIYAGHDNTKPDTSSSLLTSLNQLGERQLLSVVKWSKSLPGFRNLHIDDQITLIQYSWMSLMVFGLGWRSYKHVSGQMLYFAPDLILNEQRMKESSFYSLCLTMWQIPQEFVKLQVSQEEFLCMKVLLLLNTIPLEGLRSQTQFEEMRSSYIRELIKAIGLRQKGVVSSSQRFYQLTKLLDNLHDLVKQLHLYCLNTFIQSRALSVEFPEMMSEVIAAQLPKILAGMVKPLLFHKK
Thyrotropin receptor (Homo sapiens), sequence (P16473 whole entry, looked up): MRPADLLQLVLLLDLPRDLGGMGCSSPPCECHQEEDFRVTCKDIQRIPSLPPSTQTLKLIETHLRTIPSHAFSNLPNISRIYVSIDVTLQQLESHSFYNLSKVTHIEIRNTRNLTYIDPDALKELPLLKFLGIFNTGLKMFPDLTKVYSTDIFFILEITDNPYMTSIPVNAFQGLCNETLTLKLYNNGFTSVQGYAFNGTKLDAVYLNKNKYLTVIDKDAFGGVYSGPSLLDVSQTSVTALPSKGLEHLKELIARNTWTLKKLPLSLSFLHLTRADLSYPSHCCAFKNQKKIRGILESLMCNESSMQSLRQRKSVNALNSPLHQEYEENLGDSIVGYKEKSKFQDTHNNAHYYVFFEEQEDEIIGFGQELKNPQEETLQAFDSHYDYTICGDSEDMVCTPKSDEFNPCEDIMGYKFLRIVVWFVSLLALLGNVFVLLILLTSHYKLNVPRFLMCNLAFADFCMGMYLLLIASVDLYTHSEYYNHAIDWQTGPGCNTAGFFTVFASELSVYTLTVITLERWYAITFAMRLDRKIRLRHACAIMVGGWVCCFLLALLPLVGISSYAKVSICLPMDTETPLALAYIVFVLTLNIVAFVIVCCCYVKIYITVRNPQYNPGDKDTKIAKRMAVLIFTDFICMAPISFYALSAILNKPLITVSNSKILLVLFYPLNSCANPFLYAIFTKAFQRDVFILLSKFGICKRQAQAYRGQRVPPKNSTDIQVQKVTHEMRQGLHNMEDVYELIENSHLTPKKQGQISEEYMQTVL
Estrogen receptor beta (Homo sapiens), sequence (Q92731 whole entry, looked up): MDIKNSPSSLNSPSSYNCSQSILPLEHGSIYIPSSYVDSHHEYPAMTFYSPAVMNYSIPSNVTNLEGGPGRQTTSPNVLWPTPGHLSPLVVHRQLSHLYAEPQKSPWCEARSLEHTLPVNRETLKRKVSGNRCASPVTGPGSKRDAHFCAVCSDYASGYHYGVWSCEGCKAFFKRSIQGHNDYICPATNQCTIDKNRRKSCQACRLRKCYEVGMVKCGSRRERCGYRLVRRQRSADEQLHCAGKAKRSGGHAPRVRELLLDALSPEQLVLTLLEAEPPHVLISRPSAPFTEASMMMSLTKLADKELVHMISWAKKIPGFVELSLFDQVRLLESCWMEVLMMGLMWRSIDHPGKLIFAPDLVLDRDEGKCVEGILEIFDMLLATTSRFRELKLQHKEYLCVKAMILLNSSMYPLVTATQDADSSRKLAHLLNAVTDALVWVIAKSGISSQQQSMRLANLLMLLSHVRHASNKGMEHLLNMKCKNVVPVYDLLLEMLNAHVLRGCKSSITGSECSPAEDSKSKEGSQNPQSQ

With `COC(=O)Nc1nc2ccccc2[nH]1`, in [1], the Potency is 24.3 µM (active) and inactive. Moreover, the Potency result in test [2], in test [3], in test [4], in [5], in test [7] and in test [8] was “inactive” in each case. Also, the Potency result in [9], in test [10], in test [11], in test [12], in test [13] and in [14] was “inactive” in each case. For the same compound, the Potency result in test [15], in test [16] and in test [17] was “inactive” each time. In addition, in test [6], the result was inactive.
In the case of `CCOP(=S)(OCC)OP(=S)(OCC)OCC`, the Potency entry in [1], in test [2], in test [3], in test [4], in [5] and in test [7] was “inactive” throughout. In addition, the Potency entry in test [8], in test [9], in test [10], in test [11], in test [12] and in test [13] was “inactive” in each case. Also, the Potency entry in test [14], in test [15], in test [16] and in [17] was “inactive” in each case. Also, the outcome in test [6] and in test [18] was inactive.
Turning to `C=C(C)C#N`, the Potency result in test [1], in test [2], in [3], in test [4], in [5] and in test [7] was “inactive” throughout. The Potency entry in [19], in test [8], in test [9], in test [10], in test [11] and in test [12] was “inactive” throughout. The Potency result in test [13], in test [14], in test [16], in test [20] and in test [17] was “inactive” in each case. The compound was classed as inactive in [18].
In the case of `CC1(C)Cc2cccc(O)c2O1`, the Potency entry in [1], in test [2], in [3], in [4], in test [5] and in test [7] was “inactive” each time. Moreover, the Potency entry in test [19], in test [8], in test [9], in [10], in test [11] and in [12] was “inactive” throughout. For the same compound, the Potency result in test [13], in test [14], in [15], in test [16], in [20] and in test [17] was “inactive” in each case.
Regarding `O=C(O)CF`, the Potency entry in [1], in test [2], in [3], in [4], in [5] and in [7] was “inactive” in each case. Besides, the Potency entry in [19], in test [8], in test [9], in test [10], in [11] and in test [12] was “inactive” each time. The Potency result in [13], in test [14], in [15], in [16], in test [20] and in test [17] was “inactive” each time. In addition, the outcome in [18] was inactive.
Turning to `COP(=S)(OC)Oc1ccc(Sc2ccc(OP(=S)(OC)OC)cc2)cc1`, the Potency in test [1] is 68.6 µM (active) and inactive; in test [12], 54.5 µM (active) and inactive. For the same compound, the Potency result in [2], in test [3], in [4], in [5], in test [7] and in [19] was “inactive” in each case. For the same compound, the Potency result in test [8], in [9], in [10], in test [11], in test [13] and in test [14] was “inactive” throughout. Besides, the Potency result in [15], in test [16] and in test [17] was “inactive” each time. The outcome in test [6] and in test [18] was inactive.

Values taken from PubChem BioAssay (Tox21).
